# Records with an inconclusive call do not appear. Activity calls are given as the source filed them. The call rests on the fitted dose curve; in most records, active means well fitted cell-killing curve with a large enough effect; inconclusive means small, poorly fitted or top-dose-only effect, or effect the other way; inactive means flat fitted curve, though single readings scatter. *1 amine or outer side, *2 acyl side, *3 side chain or, on linkers, in order; H or OH if unused. Where a SMILES comes first, the peptide text is derived from it. [ ]: non-standard residue; d: D form. The star is where a group is joined. ξ: configuration not given here. X9 = CCC(C)(N*)C(=O)C1CC[C@@H](C(=O)N[C@@H](Cc2ccccc2)C(=O)NCC(=O)O)N1; X8 = O=C([C@@H]1CC(O)CN1[*:1])[*:2]; aIle = CC[C@@H](C)[C@H](N)C(=O)O; Thr(3ξ) = CC(O)[C@H](N)C(=O)O; ξIva = CCC(C)(N)C(=O)O; Aib = CC(C)(N)C(=O)O
# Test system: OV90
# Assay: Primary qHTS to identify gynecologic anti-cancer compounds using libraries of approved drugs and bioactive compounds (AID 1345084); further: nearly all actives have a fitted effect of over 55% in size
# Details: Gynecologic cancer cell panel viability, ATPlite luminescence, 48 h; series mostly up to 57.5 µM; activity change, negative = cytotoxicity: at the top concentration
# In short: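 Luminescence from the ATPlite ATP-monitoring reagent indicates viable cell number; lower signal means cytotoxicity. Cells received compound 16 h after seeding and were exposed for 48 h across five concentrations.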
# On the % scale 0 is the no-effect control and ±100 the full control effect.
row,Compound,"activity change, negative = cytotoxicity"
1,CCC1(O)CC2c3cc(OC)c(OC)cc3CCN2CC1CC(C)C (stereo not given),1.94% (inactive)
2,CC1=CC(=O)CC(C)(C)C1CO[C@@H]1O[C@H](CO)[C@@H](O)[C@H](O)[C@H]1O (stereo not given in full),2.79% [at 38.5 µM] (inactive)
3,C=C1CCC2(OC1)OC1CC3C4CC=C5CC(O)CC(O[C@@H]6OC[C@H](OC(=O)C(O)C(C)CC)[C@H](O)[C@H]6O[C@@H]6O[C@@H](C)[C@H](O)[C@@H](O)[C@H]6O)C5(C)C4CCC3(C)C1C2C (stereo not given in full),-4.79% [at 11.6 µM] (inactive)
4,CC(O)C/C=C/C=C/C(=O)OC1C=C2COC(=O)C2(O)C2(C)CCCC(C)(C)C12 (stereo not given),-0.58% [at 38.5 µM] (inactive)
5,N[C@@H](CC(=O)Nc1ccc(Oc2cc(F)c(F)cc2Br)cc1)C(=O)O,4.46% (inactive)
6,COc1ccc(CC(=O)NCc2ccccc2-c2ccccc2C(=O)NCCc2cccnc2)cc1,1.16% (inactive)
7,CC1OC(OC2C(OC(=O)[C@]34CCC(C)(C)C[C@H]3C3=CCC5[C@@]6(C)CC[C@H](OC7OC(C(=O)O)C(O)C(O)C7O)C(C)(C)C6CC[C@@]5(C)[C@]3(C)CC4O)OC(CO)C2O)C(O)C(O)C1OC1OCC(O)C(O)C1O (stereo not given in full),-5.89% [at 11.6 µM] (inactive)
8,C=C1CC/C=C(/CO)C(=O)C[C@@H]2[C@@H]1C[C@@]2(C)COC(C)=O,11.4% (inactive)
9,O=C(OC[C@H]1O[C@H](O[C@]2(CO)O[C@H](CO)[C@@H](O)[C@@H]2O)[C@H](O)[C@@H](O)[C@@H]1O)c1ccc(O)cc1,4.15% [at 25.3 µM] (inactive)
10,C=CCC/C=C/C#CCCCCCCCC[C@H]1C(=O)O[C@H](C)[C@@H]1O,-0.0709% [at 38.5 µM] (inactive)
11,COc1cc2c(cc1O)CC(O)(CO)C(CO)C2c1ccc(OC2OC(CO)C(O)C(O)C2O)c(OC)c1 (stereo not given),-7.67% [at 25.3 µM] (inactive)
12,C=C1[C@H]2CCC3[C@]4(C)CCC[C@@](C)(C(=O)O)C4CC[C@]3(C2)[C@H]1OC(C)=O (stereo not given in full),-2.88% [at 38.5 µM] (inactive)
13,CC[C@@H](C)[C@H](NC(=O)C(C)(C)NC(=O)[C@H](CCC(N)=O)NC(=O)C(C)(CC)NC(=O)[C@H](Cc1c[nH]c2ccccc12)NC(C)=O)C(=O)N[C@H](C(=O)NC(C)(C)C(=O)N[C@@H](CC(C)C)C(=O)NC(C)(C)C(=O)N1CCC[C@H]1C(=O)N[C@@H](CCC(N)=O)C(=O)NC(C)(C)C(=O)N1CC(O)C[C@H]1C(=O)NC(C)(CC)C(=O)C1CC[C@@H](C(=O)N[C@@H](Cc2ccccc2)C(=O)NCC(=O)O)N1)C(C)O (stereo not given in full) (Ac-W[ξIva]Q[Aib][aIle][Thr(3ξ)][Aib]L[Aib]PQ[Aib][X8]-X9),-20.1% [at 6.55 µM] (inactive)
14,OC[C@H]1O[C@@H](OCCc2ccccc2)[C@H](O[C@@H]2OC[C@@H](O)[C@H](O)[C@H]2O)[C@@H](O)[C@@H]1O,-2.32% [at 25.3 µM] (inactive)
15,CC1=CC23[C@H](C=C(C(=O)O)[C@@H]2COC(=O)[C@]3(O)CO)[C@@H]1C (stereo not given in full),-4.11% (inactive)
16,CC(C)(C)NS(=O)(=O)c1ccc(-c2ccc3[nH]nc(N)c3c2)cc1,-2.33% (inactive)
17,C[C@@H]1C[C@@H](O)[C@@]23CO[C@]2(CO)CCC[C@@H]3[C@@]12C[C@@H](c1ccoc1)OC2=O,-0.77% [at 38.5 µM] (inactive)
18,COc1cccc(CN(C(=O)CC(C)(C)C)C2CC(C(=O)N3CCNCC3)N(Cc3ccc4c(c3)OCO4)C2)c1 (stereo not given),-15.2% (inactive)
19,C=C1CC23CC1CCC2C12OC(=O)C(C)(C(O)CC1O)C2C3C(=O)O (stereo not given),15.3% [at 38.5 µM] (inactive)
20,COc1ccc(C2C(C(=O)O)C(C(=O)O)C2c2ccc(OC)cc2O[C@@H]2O[C@H](CO)[C@@H](O)[C@H](O)[C@H]2O)c(O[C@@H]2O[C@H](CO)[C@@H](O)[C@H](O)[C@H]2O)c1 (stereo not given in full),1.7% [at 25.3 µM] (inactive)
21,CC1OC(OC2C(OC3C(O[C@H]4CC[C@@]5(C)C(CC[C@]6(C)C5C(=O)CC5=C7CC(C)(C)CC(O)[C@]7(C)CC[C@]56C)C4(C)C)OC(C(=O)O)C(O)C3O)OCC(O)C2O)C(O)C(O)C1O (stereo not given in full),-4.22% [at 11.6 µM] (inactive)
22,CN1CCN(c2nc(-c3ccc(C(=O)NC4(C(=O)NCC#N)CCCCC4)cc3)cs2)CC1,-4.53% (inactive)
23,C[C@H]1/C=C/C=C/C=C/C=C/C=C/[C@@H](O)[C@H](C(=O)O)[C@H](O)C[C@H](O)CCC[C@H](O)C[C@H](O)C[C@H](O)[C@@H](C)C(=O)O[C@@H]1C,6.22% [at 25.3 µM] (inactive)
24,COc1cc(Nc2nc3c(s2)CCCC3c2ccccc2)ccc1-n1cnc(C)c1 (stereo not given),7.49% [at 11.6 µM] (inactive)
25,CCCO[C@@H]1O[C@H](CO)[C@@H](O)[C@H](O)[C@H]1O[C@@H]1OC[C@@H](O)[C@H](O)[C@H]1O,7.29% [at 38.5 µM] (inactive)
